Experimental data reported in PubChem BioAssay AID2284084 (EPA ToxCast).
Active and inactive are the calls of the source. Rule for the calls: active = hit-call score of the fitted dose curve at least 0.9, where 1 is the maximum; inactive = score below 0.9.

Each compound was assayed against human CK1alpha CK1 Kinase, CSNK1A1 (gene 1452) (UniProt P48729) (assay: ERF_TW_ENZ_hCSNK1A1: Eurofins (ERF) Enzymatic Radiometric [10 uM ATP] Assay for human CK1alpha CK1 Kinase).
Description: ERF_TW_ENZ_hCSNK1A1 is a biochemical, single-readout assay that uses extracted gene-proteins in a cell-free assay. Measurements were taken 0.5 hour after chemical dosing in a 96-well plate. See CK1alpha Human CK1 Kinase Enzymatic Radiometric Assay [10 uM ATP], Panlabs.ERF_TW_ENZ_hCSNK1A1 is an assay component calculated from the ERF_TW_ENZ_hCSNK1A1 assay. It is designed to measure enzyme activity using a type of enzyme reporter as detected by scintillation counting with radiometry technology.Data from the assay component ERF_TW_ENZ_hCSNK1A1 was analyzed at the assay endpoint, ERF_TW_ENZ_hCSNK1A1, in the positive analysis fitting direction relative to DMSO as the negative control and baseline of activity. Using a type of enzyme reporter, loss-of-signal activity can be used to understand changes in enzymatic activity as they relate to gene CSNK1A1. To generalize the intended target to other relatable targets, this assay endpoint is annotated to the kinase intended target family, where the subfamily is serine/threonine kinase.
CK1alpha (h) is incubated for 120 minutes at room temperature, with KRRRALS(p)VASLPGL (SP15) as substrate, and PP1 Analog II. 1NM-PP1 as control inhibitor. Test Sample Requirements: Compound should be supplied in 100%DMSO. We require a stock solution at a concentration of at least 50x higher than the Final Assay Concentration of your cpd. […]

Chain of human CK1alpha CK1 Kinase, CSNK1A1 (gene 1452) (P48729 whole entry, looked up): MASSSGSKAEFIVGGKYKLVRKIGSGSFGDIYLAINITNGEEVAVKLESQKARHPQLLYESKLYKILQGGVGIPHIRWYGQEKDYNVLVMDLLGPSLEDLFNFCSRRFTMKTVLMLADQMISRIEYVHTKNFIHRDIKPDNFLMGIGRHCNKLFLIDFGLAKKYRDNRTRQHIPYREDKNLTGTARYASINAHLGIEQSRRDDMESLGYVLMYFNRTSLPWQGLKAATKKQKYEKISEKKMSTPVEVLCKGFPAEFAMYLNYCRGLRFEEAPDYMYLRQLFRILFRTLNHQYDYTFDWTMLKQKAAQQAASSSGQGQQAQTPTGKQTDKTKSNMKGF

Row | SMILES | AC50
1 | O=C(/C=C/c1ccc(O)cc1)CC(=O)/C=C/c1ccc(O)cc1 | 872 nM (active)
